# Laboratory results taken from PubChem BioAssay (NCATS).
# Unmarked numbers belong to inactive results. Results filed as inconclusive are left out. Calls of active or inactive are those of the source. Unless noted, calls come from the whole dose curve; as a rule, active = well fitted curve in the direction sought with a large enough effect; inconclusive = small, poorly fitted or top-dose-only effect, or another doubt; inactive = no such curve, though single readings can be large; an effect the other way counts as inactive or inconclusive.
# Tests used:
# [1] = NFAT Signaling Pathway (AID 444; active = well fitted curve in either direction with a large enough effect, not every such curve was filed as active;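 note: carbachol stimulus at about its EC50 of 1 µM final; % is set by controls: 0 for no effect and ±100 for the full control effect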); settings: Jurkat NFAT-bla M1, carbachol, beta-lactamase ratio, 5 h; at 7.69 µM (top of the series) unless noted
# How it was run: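 Jurkat cells with NFAT-driven β-lactamase reporter and co-expressed M1 receptor, stimulated with carbachol (final 1 uM, ~EC50), compound titration, 5 h at 37 °C. CCF4 loaded 1 h at RT; 460/530 nm ratio gave %activity and AC50.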
# [2] = Stat Signaling Pathway (AID 446; active = well fitted curve in either direction with a large enough effect, not every such curve was filed as active;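 note: ME-180 cervical cancer cells given 40 pM IL-6 alongside compound; SIE-controlled beta-lactamase reporter measured as 460/530 nm FRET emission ratio; % is set by controls: 0 for no effect and ±100 for the full control effect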); settings: ME-180 SIE beta-lactamase reporter, IL-6 stimulated, 5 h; at 7.69 µM (top of the series) unless noted
# How it was run: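 FRET read-out (405 nm excitation, 460/530 nm emission) of a beta-lactamase reporter under a STAT-inducible element in ME-180 cervical carcinoma cells. Cells with compound receive 40 pM IL-6 for 5 h. Values are normalised to AC90 stimulation and AC90 JAK-inhibitor controls.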
# [3] = target: Glucocorticoid receptor (Homo sapiens) (UniProt P04150); assay: GR-GFP Redistribution (AID 450;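 active = compounds whose dose series gives a full or clear partial fitted curve of increased nuclear translocation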; note: potency is the fitted concentration of half-maximal effect); settings: U2OS GR-GFP nuclear translocation, laser cytometry, 2 h
# [4] = target: Glucocorticoid receptor (Homo sapiens) (UniProt P04150); assay: GR-EFC Redistribution (AID 451; calls by dose curve; note: potency is the fitted concentration of half-maximal effect); settings: CHO-K1 GR-EFC translocation, beta-gal luminescence, 2 h
# How it was run: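 CHO-K1 cells expressing nuclear EA and GR-ED fragments of b-gal; compounds titrated up to 46 uM final, 2 h at 37 C. GR nuclear translocation read as complemented b-gal luminescence after 1 h RT detection.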
# [5] = target: Mitogen-activated protein kinase 10 (Mus musculus) (UniProt Q61831); assay: JNK3 AlphaScreen Assay (AID 530; active = well fitted curve in either direction with a large enough effect, not every such curve was filed as active;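 note: kinase came from lysate of stimulated human HepG2 cells; signal reports phosphorylation of biotinylated GST-cJun 1-79 at Ser73 with 10 µM ATP; % is set by controls: 0 for no effect and ±100 for the full control effect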)
# How it was run: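 Activity was read by AlphaScreen after JNK3-containing HepG2 lysate (cytokine pre-activated) phosphorylated biotinylated GST-cJun with 10 uM ATP at room temperature. Phospho-Ser73 cJun antibody with Protein-A acceptor beads provided detection.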
# [6] = target: Cytochrome P450 3A4 (Homo sapiens) (UniProt P08684); assay: qHTS Assay for Inhibitors and Substrates of Cytochrome P450 3A4 (AID 884); note: potency is the fitted concentration of half-maximal effect; nearly all actives have a fitted effect of over 50% in size
# How it was run: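 Luminescent readout of luciferin produced by CYP3A4 (20 nM) dealkylation of Luciferin-PPXE, 25 uM (its KM). NADPH-driven reaction ran 60 min at RT after 10 min compound preincubation; data scaled to 57 uM ketoconazole as 100% inhibition.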
# [7] = target: Cytochrome P450 3A4 (Homo sapiens) (UniProt P08684); assay: qHTS Assay for Activators of Cytochrome P450 3A4 (AID 885); note: nearly all actives have a fitted effect of over 65% in size
# How it was run: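 Luminescent readout of luciferin formed from 25 uM Luciferin-PPXE (KM level) by 20 nM CYP3A4 in 200 mM KPO4, with 60 min NADPH-driven reaction at room temperature after 10 min compound exposure. Ketoconazole (57 uM) defined 100% inhibition.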
# [8] = target: Cytochrome P450 2C19 (Homo sapiens) (UniProt P33261); assay: qHTS Assay for Inhibitors and Substrates of Cytochrome P450 2C19 (AID 899); note: potency is the fitted concentration of half-maximal effect; nearly all actives have a fitted effect of over 60% in size
# How it was run: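 5 nM human CYP2C19 with 10uM Luciferin-H EGE (at KM) in 50mM KPO4, compound preincubated 10 min at 37C, then NADPH regeneration for 60 min at 37C. Luciferin read by luminescence after detection reagent; normalized to 57uM ketoconazole as full inhibition.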
# [9] = target: Dual specificity protein kinase CLK4 (Homo sapiens) (UniProt Q9HAZ1); assay: qHTS Assay for Inhibitors of CDC-like Kinase 4 (Kinase-Glo Assay) (AID 1770); note: nearly all actives have a fitted effect of over 65% in size; note: potency is the fitted concentration of half-maximal effect
# How it was run: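 Recombinant human Clk4 (25 nM) phosphorylated RS repeat peptide (100 uM) with 1 uM ATP in Tris pH 7.5/MgCl2/EGTA/DTT/Triton buffer for 4.5 h at room temperature. Residual ATP was quantified by Kinase-Glo luciferase luminescence.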
# [10] = target: Dual specificity protein kinase CLK4 (Homo sapiens) (UniProt Q9HAZ1); assay: qHTS Assay for Inhibitors of CDC-like Kinase 4 (ADP-FP Assay) (AID 1795); note: nearly all actives have a fitted effect of over 60% in size; note: potency is the fitted concentration of half-maximal effect
# How it was run: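 Recombinant human Clk4 (6.25 nM) phosphorylated RS repeat peptide (100 uM) with 1 uM ATP in Tris pH 7.5/MgCl2/EGTA/DTT/Triton buffer for one hour. ADP was quantified by Transcreener competitive fluorescence polarization against an ADP calibration curve.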
# [11] = target: Ubiquitin carboxyl-terminal hydrolase 1 (Homo sapiens) (UniProt O94782); assay: Inhibitors of USP1/UAF1: Pilot qHTS (AID 504865); note: nearly all actives have a fitted effect of over 35% in size; note: potency is the fitted concentration of half-maximal effect
# How it was run: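 USP1/UAF1 complex (1nM) preincubated with compound 15 min at room temperature, then Ub-Rho substrate (150nM final) added. Fluorescence read kinetically at 480/540 nm, 6 reads every 60 seconds. Buffer: 50mM HEPES pH 7.8, 0.5mM EDTA, 0.1 mg/ml BSA, 1mM TCEP, 0.01% Tween-20.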
# [12] = Primary qHTS for small molecule stabilizers of the endoplasmic reticulum resident proteome: Secreted ER Calcium Modulated Protein (SERCaMP) assay (AID 1508630); note: % is set by controls: 0 for no effect and ±100 for the full control effect
# How it was run: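 The SH-SY5Y reporter protocol was run at 3 concentrations up to 38.3 uM (primary) or 11 concentrations (follow-up): 16 h compound, 100 nM thapsigargin for 4 h, then extracellular luciferase luminescence.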
# [13] = target: Lysosomal acid glucosylceramidase (Homo sapiens) (UniProt P04062); assay: Glucocerebrosidase-p2 (AID 348; in the data active = potency below about 10 µM; note: potency is the fitted concentration of half-maximal effect); settings: purified GBA, blue fluorogenic substrate, 40 min
# How it was run: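 Normal human glucocerebrosidase (0.2 nM) with blue fluorogenic substrate (80 uM final) in citrate/phosphate pH 5.9 with 10mM sodium taurocholate, 0.01% tween-20; 40 min RT, NaOH/glycine stop; fluorescence Ex 365/Em 440; AC50 from a titration from 0.6 nM upwards.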
# [14] = AP1 Signaling Pathway (AID 357; active = well fitted curve in either direction with a large enough effect, not every such curve was filed as active; note: % is set by controls: 0 for no effect and ±100 for the full control effect); settings: ME-180 (cervical carcinoma) AP-1-bla reporter, EGF-induced, beta-lactamase ratio, 5 h; at 7.69 µM (top of the series) unless noted
# How it was run: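 Titration-series screen for positive or negative modulators of EC50 EGF-induced signaling in ME-180 cells carrying an AP-1-driven beta-lactamase reporter. After 5 hours at 37 degrees Celsius, CCF4 460nm/530nm emission ratio gave %Activity; AC50 values derived.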
# [15] = target: Cytochrome P450 1A2 (Homo sapiens) (UniProt P05177); assay: p450-cyp1a2 (AID 410; calls by dose curve; note: potency is the fitted concentration of half-maximal effect)
# How it was run: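 Luminescent demethylation readout: Luciferin-ME (100uM, equal to Km) turned over by 20nM CYP1A2 for 60 min at room temperature after NADPH regeneration addition, following 10 min compound preincubation. Normalization used 57 uM furafylline as full inhibition.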
# [16] = target: 3',5'-cyclic-AMP phosphodiesterase 4B (Homo sapiens) (UniProt Q07343); assay: qHTS Assay for Inhibitors of PDE-IV (AID 607; active = well fitted activation curve with a large enough effect in the main read-out, with a control signal flat, not every such curve was filed as active; note: % of control where 0% means no effect)
# How it was run: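 Cell-based read-out of cAMP via a modified cyclic nucleotide-gated channel and membrane potential dye (535/590 nm) in HEK293 cells expressing PDE4 endogenously. Compounds tested up to 22.9 uM final; 100 uM RO 20-1724 reference.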
# Ubiquitin carboxyl-terminal hydrolase 1 (Homo sapiens), sequence (O94782 whole entry, looked up): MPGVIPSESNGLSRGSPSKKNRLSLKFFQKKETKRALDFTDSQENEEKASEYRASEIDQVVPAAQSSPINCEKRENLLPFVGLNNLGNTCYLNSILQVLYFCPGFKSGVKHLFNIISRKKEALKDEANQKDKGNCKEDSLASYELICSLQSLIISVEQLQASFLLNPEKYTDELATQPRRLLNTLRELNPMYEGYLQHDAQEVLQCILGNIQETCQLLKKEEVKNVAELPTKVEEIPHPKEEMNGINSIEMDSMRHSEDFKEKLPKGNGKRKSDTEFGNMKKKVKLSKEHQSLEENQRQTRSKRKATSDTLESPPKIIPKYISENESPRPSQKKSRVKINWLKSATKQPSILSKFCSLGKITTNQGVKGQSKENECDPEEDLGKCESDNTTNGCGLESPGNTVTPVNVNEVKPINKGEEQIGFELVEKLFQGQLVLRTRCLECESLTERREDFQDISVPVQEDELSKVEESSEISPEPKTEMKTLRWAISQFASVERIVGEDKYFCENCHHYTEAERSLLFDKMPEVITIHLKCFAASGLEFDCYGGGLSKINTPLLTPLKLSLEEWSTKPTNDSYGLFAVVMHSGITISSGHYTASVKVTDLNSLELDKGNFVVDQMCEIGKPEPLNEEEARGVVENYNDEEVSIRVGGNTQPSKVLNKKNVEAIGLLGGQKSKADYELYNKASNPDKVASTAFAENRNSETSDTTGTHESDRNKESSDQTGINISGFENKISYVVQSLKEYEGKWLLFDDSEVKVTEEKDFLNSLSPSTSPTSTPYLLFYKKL
# Dual specificity protein kinase CLK4 (Homo sapiens), sequence (Q9HAZ1 whole entry, looked up): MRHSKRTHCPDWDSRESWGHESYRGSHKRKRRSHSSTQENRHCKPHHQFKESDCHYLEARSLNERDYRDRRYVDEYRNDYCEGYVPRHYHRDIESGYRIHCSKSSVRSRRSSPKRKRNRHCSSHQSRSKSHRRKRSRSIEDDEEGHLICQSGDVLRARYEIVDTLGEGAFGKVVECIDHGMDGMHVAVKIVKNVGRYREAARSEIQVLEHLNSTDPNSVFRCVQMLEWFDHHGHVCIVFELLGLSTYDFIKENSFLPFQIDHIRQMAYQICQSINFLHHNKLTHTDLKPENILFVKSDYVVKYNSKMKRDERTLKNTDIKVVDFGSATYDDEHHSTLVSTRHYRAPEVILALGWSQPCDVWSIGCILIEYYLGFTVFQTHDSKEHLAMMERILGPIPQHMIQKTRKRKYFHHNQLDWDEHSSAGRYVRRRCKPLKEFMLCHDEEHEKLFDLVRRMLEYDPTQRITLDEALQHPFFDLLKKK
# Lysosomal acid glucosylceramidase (Homo sapiens), sequence (P04062 whole entry, looked up): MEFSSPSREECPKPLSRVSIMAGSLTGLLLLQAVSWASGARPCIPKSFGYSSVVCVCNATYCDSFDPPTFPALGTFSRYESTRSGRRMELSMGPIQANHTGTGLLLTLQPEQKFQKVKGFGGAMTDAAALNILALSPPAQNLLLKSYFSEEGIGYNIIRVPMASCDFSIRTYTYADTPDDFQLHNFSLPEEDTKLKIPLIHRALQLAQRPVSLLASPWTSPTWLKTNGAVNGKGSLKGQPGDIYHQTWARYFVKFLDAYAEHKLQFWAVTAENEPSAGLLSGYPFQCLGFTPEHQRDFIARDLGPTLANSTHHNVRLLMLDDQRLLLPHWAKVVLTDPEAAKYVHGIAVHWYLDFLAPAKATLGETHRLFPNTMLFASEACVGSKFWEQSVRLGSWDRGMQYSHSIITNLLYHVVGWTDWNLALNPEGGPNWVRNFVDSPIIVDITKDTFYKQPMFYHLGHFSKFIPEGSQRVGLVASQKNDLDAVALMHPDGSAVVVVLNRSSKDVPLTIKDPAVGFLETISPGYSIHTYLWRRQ
# Glucocorticoid receptor (Homo sapiens), sequence (P04150 whole entry, looked up, the tested form may be a part): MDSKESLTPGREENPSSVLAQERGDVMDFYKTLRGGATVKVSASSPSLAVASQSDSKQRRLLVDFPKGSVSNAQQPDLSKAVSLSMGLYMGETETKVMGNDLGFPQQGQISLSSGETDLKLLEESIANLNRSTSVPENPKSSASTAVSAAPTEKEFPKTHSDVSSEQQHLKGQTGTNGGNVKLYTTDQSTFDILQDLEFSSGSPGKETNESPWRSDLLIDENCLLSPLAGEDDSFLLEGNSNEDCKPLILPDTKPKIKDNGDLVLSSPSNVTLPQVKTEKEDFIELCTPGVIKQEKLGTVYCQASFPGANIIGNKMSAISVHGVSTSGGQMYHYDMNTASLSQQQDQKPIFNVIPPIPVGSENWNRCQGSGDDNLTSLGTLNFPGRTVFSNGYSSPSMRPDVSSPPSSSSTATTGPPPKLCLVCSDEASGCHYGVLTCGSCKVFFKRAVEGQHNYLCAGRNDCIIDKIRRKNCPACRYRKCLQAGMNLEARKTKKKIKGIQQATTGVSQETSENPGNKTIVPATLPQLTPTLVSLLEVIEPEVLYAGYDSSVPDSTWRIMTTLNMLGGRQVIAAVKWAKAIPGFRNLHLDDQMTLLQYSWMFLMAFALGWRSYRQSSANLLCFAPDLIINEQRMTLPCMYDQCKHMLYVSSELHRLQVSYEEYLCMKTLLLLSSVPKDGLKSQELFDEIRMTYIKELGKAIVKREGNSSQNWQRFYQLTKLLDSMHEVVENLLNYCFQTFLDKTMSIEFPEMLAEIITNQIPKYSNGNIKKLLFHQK
# Cytochrome P450 3A4 (Homo sapiens), sequence (P08684 whole entry, looked up): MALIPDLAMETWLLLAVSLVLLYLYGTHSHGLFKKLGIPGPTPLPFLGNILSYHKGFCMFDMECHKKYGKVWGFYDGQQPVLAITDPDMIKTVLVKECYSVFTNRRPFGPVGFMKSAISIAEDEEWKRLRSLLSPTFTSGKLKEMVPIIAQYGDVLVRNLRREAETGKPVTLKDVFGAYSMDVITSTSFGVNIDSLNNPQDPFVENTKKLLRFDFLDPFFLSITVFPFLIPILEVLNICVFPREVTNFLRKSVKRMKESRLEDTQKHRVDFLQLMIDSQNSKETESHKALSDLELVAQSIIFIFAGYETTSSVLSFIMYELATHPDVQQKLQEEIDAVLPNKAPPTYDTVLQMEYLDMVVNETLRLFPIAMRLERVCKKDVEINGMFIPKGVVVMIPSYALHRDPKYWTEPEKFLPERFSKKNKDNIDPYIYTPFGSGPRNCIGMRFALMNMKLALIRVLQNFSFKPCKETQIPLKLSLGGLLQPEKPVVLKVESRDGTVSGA
# Cytochrome P450 1A2 (Homo sapiens), sequence (P05177 whole entry, looked up): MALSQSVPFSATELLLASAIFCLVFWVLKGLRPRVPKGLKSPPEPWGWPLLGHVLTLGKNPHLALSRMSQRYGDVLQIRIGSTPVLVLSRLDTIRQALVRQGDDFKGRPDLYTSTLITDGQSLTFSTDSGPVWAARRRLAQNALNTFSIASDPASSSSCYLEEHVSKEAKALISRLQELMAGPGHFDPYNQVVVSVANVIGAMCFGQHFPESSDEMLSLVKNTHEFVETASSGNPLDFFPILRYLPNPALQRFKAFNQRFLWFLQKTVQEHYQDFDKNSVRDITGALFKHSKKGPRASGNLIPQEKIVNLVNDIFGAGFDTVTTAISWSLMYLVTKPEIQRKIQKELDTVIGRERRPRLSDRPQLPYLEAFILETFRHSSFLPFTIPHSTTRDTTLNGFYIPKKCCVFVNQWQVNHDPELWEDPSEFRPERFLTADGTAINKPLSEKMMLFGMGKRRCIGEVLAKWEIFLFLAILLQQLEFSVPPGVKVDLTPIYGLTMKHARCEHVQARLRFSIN
# 3',5'-cyclic-AMP phosphodiesterase 4B (Homo sapiens), sequence (Q07343 whole entry, looked up): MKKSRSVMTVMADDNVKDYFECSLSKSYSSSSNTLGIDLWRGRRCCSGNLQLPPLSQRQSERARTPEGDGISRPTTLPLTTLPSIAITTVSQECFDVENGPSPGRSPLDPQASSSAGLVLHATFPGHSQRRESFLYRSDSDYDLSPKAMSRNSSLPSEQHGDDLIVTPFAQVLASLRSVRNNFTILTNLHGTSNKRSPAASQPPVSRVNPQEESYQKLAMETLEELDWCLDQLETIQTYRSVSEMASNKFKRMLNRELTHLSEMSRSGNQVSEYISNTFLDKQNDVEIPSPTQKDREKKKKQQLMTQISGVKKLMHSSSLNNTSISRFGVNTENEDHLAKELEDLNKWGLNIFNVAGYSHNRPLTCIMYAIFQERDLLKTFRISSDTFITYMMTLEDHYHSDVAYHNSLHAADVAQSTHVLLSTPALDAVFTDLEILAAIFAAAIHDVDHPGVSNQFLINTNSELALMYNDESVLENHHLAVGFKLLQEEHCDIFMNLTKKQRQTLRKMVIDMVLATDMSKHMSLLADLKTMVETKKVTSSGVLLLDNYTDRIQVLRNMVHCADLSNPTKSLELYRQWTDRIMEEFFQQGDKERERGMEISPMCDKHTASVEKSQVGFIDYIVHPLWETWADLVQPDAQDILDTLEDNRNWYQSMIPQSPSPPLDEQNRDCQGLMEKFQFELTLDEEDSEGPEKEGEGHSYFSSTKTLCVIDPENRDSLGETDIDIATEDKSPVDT
# Cytochrome P450 2C19 (Homo sapiens), sequence (P33261 whole entry, looked up): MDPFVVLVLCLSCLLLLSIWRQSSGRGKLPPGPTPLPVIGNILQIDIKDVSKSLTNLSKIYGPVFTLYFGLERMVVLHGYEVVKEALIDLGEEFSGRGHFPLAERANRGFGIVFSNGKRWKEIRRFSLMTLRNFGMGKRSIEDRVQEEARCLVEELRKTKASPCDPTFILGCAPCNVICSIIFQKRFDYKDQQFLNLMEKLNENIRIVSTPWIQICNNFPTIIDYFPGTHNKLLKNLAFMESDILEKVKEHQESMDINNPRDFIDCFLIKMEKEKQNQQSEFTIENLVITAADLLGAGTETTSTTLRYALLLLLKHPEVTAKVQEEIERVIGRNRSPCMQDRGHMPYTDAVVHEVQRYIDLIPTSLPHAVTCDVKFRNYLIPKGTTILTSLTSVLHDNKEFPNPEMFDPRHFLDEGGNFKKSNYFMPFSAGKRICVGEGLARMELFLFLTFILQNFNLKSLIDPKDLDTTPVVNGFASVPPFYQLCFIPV
SMILES,"activity change, negative = inhibition [1] [%]","activity, negative = inhibition [2] [%]",Potency [3] [µM],Potency [4] [µM],Potency [5],Potency [6],Potency [7],Potency [8],Potency [9],Potency [10],Potency [11],outcome [12],Potency [13] [µM],"activity change, negative = inhibition [14] [%]",Potency [15],Potency [16]
Clc1ccccc1-c1nc(NCc2cccs2)c2ccccc2n1,-8.75,0.228,> 46,> 46,inactive,6.31 µM (active),inactive,7.94 µM (active),7.94 µM (active),12.6 µM (active),14.1 µM (active),inactive,,,,
FC(F)(F)c1ccccc1-c1cc(NCc2cccnc2)ncn1,4.08,,> 46,> 46,inactive,,inactive,,inactive,inactive,inactive,inactive,> 11.4,-2.3,3.98 µM (active),inactive
Cc1cnc(CNc2ncncc2-c2ccccc2C)cn1,-3.77,-10.5,> 46,> 46,inactive,,inactive,7.94 µM (active),inactive,inactive,inactive,inactive,> 11.4,3.21,25.1 µM (active),inactive
Cc1cnc(CNc2cc(-c3ccccc3CN(C)C)ncn2)cn1,-9.03,7.96,> 46,> 46,inactive,,,,inactive,inactive,inactive,inactive,> 11.4,17.7,,inactive
N#Cc1cccc(-c2nc(NCc3cccs3)c3ccccc3n2)c1,-16.7,-29.9,> 46,> 46,inactive,3.98 µM (active),inactive,,inactive,inactive,,inactive,> 11.4,-7.71,0.316 µM (active),
COCCn1c(=O)c(-c2cccs2)nc2cncnc21,11.8,-2.25,> 9.22,> 46,inactive,,inactive,,inactive,,inactive,inactive,> 11.4,-17.4,3.16 µM (active),
